# Glioma ERSR ind – inducers of ER stress response in human glioma cells. U87-MG GRP78 promoter luciferase reporter, 16 h. Potency, µM, for the others: at the top dose activation, most hits filed as activators. 420,000 compounds, 0.02% hits. AID 602332; further: series mostly up to about 76 µM; % of control where 0% means no effect; nearly all actives have a fitted effect of over 35% in size
#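 ERSR induction read as luciferase luminescence (Bright-Glo, 10 min at room temperature) in stably transfected human U87-MG glioma cells exposed to compounds for 16 h, using GRP78 as sensor.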
# Abeta yeast res – compounds reversing amyloid beta toxicity in yeast | 410,000 compounds, 0.063% hits | yeast expressing A-beta42, growth rescue, OD600, 48 h; response scale: 0% DMSO, 100% iron-clioquinol control | Potency, µM (doses to about 46.1 µM), actives largely listed as activators | AID 1347071; further: nearly all actives have a fitted effect of over 55% in size
#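 Yeast growth medium received pinned compounds, then yeast cells expressing toxic A-beta were added; plates incubated at 30 C for 48 hr. Growth read as absorbance at 600 nm, normalized to DMSO and equimolar FeCl3 plus clioquinol controls.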
# aSyn yeast inh – inhibitors of alpha-synuclein toxicity in yeast | Yeast expressing alpha-synuclein, growth rescue, BacTiter-Glo, 24 h | 370,000 compounds, 0.14% hits | Potency, µM (series often up to 46.1 µM), without a hit: at the highest dose growth rescue (activation), actives largely listed as activators; further: % of control where 0% means no effect; nearly all actives have a fitted effect of over 65% in size
#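 Rescue of yeast growth: cells expressing toxic alpha-synuclein, induced in galactose at OD600 0.02, incubated with compound 24 h at 30 C. ATP luminescence quantified growth; inhibitors of toxicity appear as activators.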
# MBNL1-CUG inh – inhibitors of human MBNL1 binding to CUG repeat RNA. TR-FRET MBNL1-His/biotin-(CUG)12 binding, 665/545 ratio. Q9NR56. AID 2675. Potency, µM (titrated, usually from 57.5 µM), without a hit: at the top dose activity change, negative = inhibition, most hits filed as inhibitors. 280,000 compounds, 0.036% hits; active means well fitted inhibition curve with a large enough effect in the signal ratio, with a control signal flat, not every such curve was filed as active; inconclusive means small, poorly fitted or top-dose-only effect, or effect the other way, or a change in a side signal; inactive means no such curve, though single readings can be large or run the other way; the % refers to the signal ratio; further: on the % scale 0 is the no-effect control and ±100 the full control effect
# Target sequence (Q9NR56 whole entry, looked up): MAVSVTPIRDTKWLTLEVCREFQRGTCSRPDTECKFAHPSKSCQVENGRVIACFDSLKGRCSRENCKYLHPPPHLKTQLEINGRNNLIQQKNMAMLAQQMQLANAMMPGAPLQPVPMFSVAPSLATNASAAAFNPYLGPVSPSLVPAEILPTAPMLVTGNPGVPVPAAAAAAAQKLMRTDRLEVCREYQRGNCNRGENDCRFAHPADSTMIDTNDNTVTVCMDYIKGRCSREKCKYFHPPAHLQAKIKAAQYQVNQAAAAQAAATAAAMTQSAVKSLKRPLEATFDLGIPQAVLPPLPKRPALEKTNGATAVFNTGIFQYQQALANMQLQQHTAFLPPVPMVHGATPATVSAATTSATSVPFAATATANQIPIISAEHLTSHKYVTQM
#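 Compound titration spanned 92 nM–58 uM against the MBNL1-His/biotin-(CUG)12 complex. After 60 min at room temperature with 5 nM streptavidin-XL665 and 0.055 ng/ul terbium anti-His, ratiometric 665/545 nm emission (Ex 340 nm) normalized to controls.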
# TDP-43 yeast inh – inhibitors of TDP-43 toxicity in yeast; TDP-43 expressing yeast growth rescue, BacTiter-Glo, 24 h; Potency, µM (titrated, usually from 46.1 µM), without a hit: top-dose growth rescue (activation), usual class: activators; 410,000 compounds, 1.8% hits; further: % of control where 0% means no effect; nearly all actives have a fitted effect of over 50% in size
#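 Luminescence from BacTiter-Glo reports growth of TDP-43-expressing yeast after 24 hr at 30 deg C with compound. Cells were raffinose-pregrown to mid-log, then seeded in galactose medium at OD600=0.02.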
# FUS yeast rescue – FUS proteinopathy suppression in yeast; 390,000 compounds, 0.24% hits; Potency, µM (series often up to 76.6 µM), hits mostly activators; S. cerevisiae FUS-expressing, growth rescue, OD600, 24 h;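 further: plate controls were DMSO vehicle for no effect and reference control for full effect; nearly all actives have a fitted effect of over 55% in size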
#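 Cultures pregrown in 2.5% raffinose medium are shifted to minimal medium containing 2% galactose to express toxic FUS. Compounds are tested at several concentrations. After 24hr at 30C, growth is quantified at 600 nm absorbance.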
# The depositor's hits bear a star; i = inactive; ? = inconclusive; · = no result given. In the library only some 2% were active in any assay of this set; here they are far more common. Unless noted, the call rests on the fitted dose curve; in most records, active means well fitted curve in the direction sought with a large enough effect; inconclusive means small, poorly fitted or top-dose-only effect, or another doubt; inactive means no such curve, though single readings can be large; an effect the other way counts as inactive or inconclusive. Potency means the concentration at half of the fitted maximal effect.
SMILES,Glioma ERSR ind,Abeta yeast res,aSyn yeast inh,MBNL1-CUG inh,TDP-43 yeast inh,FUS yeast rescue
COc1ccc(-c2c(C)nn3c(-c4ccccc4)cc(C)nc23)cc1,-4%,i,0%,1%,0%,i
O=C(O)c1ccc(COc2ccccc2/C=C2/NC(=O)N(c3cccc(Cl)c3)C2=O)cc1,0%,i,-1%,?,13%,?
Cc1nc2c(O)c3c(c(O)c2nc1C)C1C=CC3CC1,-5%,i,8%,·,13µM*,·
CCOc1ccc(OCC)c(NS(=O)(=O)c2cccc3nsnc23)c1,-5%,i,1%,?,13µM*,i
O=C1CN(C(=O)c2ccc(S(=O)(=O)N3CCCC3)cc2)C(c2ccccc2)c2cc(F)ccc2N1 (configuration not stated),-3%,i,·,·,13%,i
COc1ccccc1NC(=S)N1CCN(c2cccc(C)c2C)CC1,-1%,?,0%,-2%,18µM*,i
CCN(CC(=O)Nc1ccc2c(c1)OCCO2)C(=O)/C=C/c1cccc(Br)c1,2%,i,15%,·,13µM*,i
Cc1nc(N2CCCCC2)sc1C(=O)c1ccc(SCCO)c([N+](=O)[O-])c1,-7%,i,26%,?,35µM*,i
CC(C)(C)n1nnnc1C(c1cccs1)N1CCCC2(CCCCC2)C1 (configuration not stated),-2%,i,-10%,?,-24%,i
N#Cc1ccc(NC(=S)/N=C(\N)c2ccccc2)cc1,-2%,?,-21%,·,11µM*,i
COc1ccc(OCC(O)CNC(=O)c2ccc(Br)cc2)cc1 (configuration not stated),1%,i,5%,1%,27%,i
COc1cccc(CNC(=O)c2c(OC)cc(=O)n3c2CCN(C(=O)c2ccc(C)cc2C)CC3)c1,-5%,·,·,·,·,·
COc1cccc(/C=C/c2nccc3ccccc23)c1OC,-3%,·,-13%,·,·,·
CCOC(=O)CNC(=O)CSc1nc(-c2ccc(OC)cc2)ns1,8%,i,17%,3%,25µM*,i
CCC1(C2CCN(C(=O)c3cc4ccccc4o3)CC2)NC(=O)N(CCc2scnc2C)C1=O (configuration not stated),1%,·,·,·,·,·
Cc1ccc(C(=O)NC(=S)NNC(=O)COc2ccc([N+](=O)[O-])cc2)cc1,-3%,?,12%,12%,20µM*,i
CCOc1ccc(-n2c(SCC(=O)Nc3ccc4c(c3)OCCO4)nnc2-c2ccncc2)cc1,·,·,·,·,·,i
Cc1ccc2c(C)c(C(=O)N3CCC(O)(c4ccccc4)CC3)oc2c1C,-1%,i,10%,2%,22µM*,i
S=C(NCCc1cccc(Cl)c1)NC1CCCCC1,0%,7.1µM*,2%,-4%,4%,i
O=S(=O)(Nc1ccc(Cl)cn1)c1ccc(Cl)cc1,-5%,i,6%,-9%,11µM*,i
O=C(C1COc2ccccc2O1)N1CCN(c2ccccc2)CC1 (configuration not stated),-3%,?,1%,-5%,25µM*,i
CC(C)(C)c1cc2nc(NCCc3ccc(S(N)(=O)=O)cc3)ccn2n1,-1%,i,-1%,·,13%,i
O=C(Nc1cccc(F)c1)N1CCc2nc(NCc3cccc(Oc4ccccc4)c3)ncc2C1,-1%,i,7%,·,16µM*,i
O=S(=O)(Nc1ncnc2sc3c(c12)CCC3)c1ccc2ccccc2c1,2%,i,-37%,-1%,-10%,?
N/C(=N\C(=S)Nc1ccc2c(c1)OCO2)c1ccccc1,1%,?,-12%,·,20µM*,i
SMILES,Glioma ERSR ind,Abeta yeast res,aSyn yeast inh,MBNL1-CUG inh,TDP-43 yeast inh,FUS yeast rescue
COc1ccccc1OCCSc1nc2ccccc2n1CCO,4%,i,1%,-4%,8%,i
CC(=O)NC(c1ccccc1)c1nc(-c2cccs2)cs1 (configuration not stated),1%,i,2%,·,16µM*,i
COC(=O)C[C@H]1CC[C@@H]2[C@H](COc3ccc(NC(=O)C(C)C)cc3C(=O)N2C)O1,·,·,·,·,·,i
O=C(NCC1(N2CCCCC2)CCCC1)c1cnn(-c2nccc(-c3cccs3)n2)c1C1CC1,-3%,·,·,·,·,·
COC(=O)c1ccccc1NC(=O)CCc1ccccc1,-3%,i,-3%,11%,10µM*,i
CC(C)(C)c1ccc(CC(=O)N2CCC2(C)C(=O)NCc2ccc(Cl)cc2)cc1 (configuration not stated),-4%,i,0%,·,0%,?
Cn1c(O)c(N=NC(=O)c2ccccc2O)c2ccccc21,-3%,i,4%,?,16µM*,i
CCC1CN(CCNC(=O)c2cc(C)nn2CC)Cc2cc(OC)ccc2O1 (configuration not stated),-4%,·,·,·,·,·
Cc1cc(C)c2c(-n3cccc3)n[nH]c2n1,1%,i,1%,-5%,-10%,i
CCNc1nc(NCC)nc(N(C#N)CCOc2ccccc2)n1,1%,i,-5%,5%,8%,i
CC(=O)N[C@@H]1C[C@@H]2O[C@H](CO)CC[C@@H]2O[C@@H]1CCc1ccc(-c2ccc(F)cc2)cc1,·,·,·,·,·,i
O=C1Nc2ccccc2C(=O)C1(Cl)Cc1ccccc1 (configuration not stated),1%,i,-52%,11%,35µM*,i
COc1cc(-c2nc(C)cnc2C)cc2c1OCCN(C(=O)Cn1nc(-c3ccccc3)c3ccccc3c1=O)C2,-1%,·,·,·,·,·
Cc1cc(=O)c(C(=O)NCCc2ccccn2)c2n1-c1ccccc1SC(c1cccs1)C2 (configuration not stated),-4%,·,·,·,·,·
N#C/C=C1\n2c(nc3ccccc32)OC12CCCCC2,3%,i,-2%,-6%,16µM*,i
CN(CC(=O)Nc1cccc(F)c1)C(=O)c1ccc(-c2ccc(Cl)cc2)o1,1%,i,15%,5%,22µM*,i
CC(Cc1cccs1)NC(=O)Nc1ccc(Cl)cc1 (configuration not stated),3%,i,-13%,-1%,22µM*,i
O=C(c1ccc(Cl)c(Cl)c1)N1CCC(Oc2cccnc2)CC1,·,·,·,·,·,i
CCC(C)(C)NC(=S)Nc1ccccc1C,-3%,13µM*,-12%,-6%,0%,i
O=C1CSC(=S)N1c1cccc(Br)c1,-1%,i,1%,-4%,14µM*,i
CCc1ccccc1NC(=O)N1CC(CC)Oc2ccc(Cl)cc21 (configuration not stated),-3%,i,·,·,8%,?
Cc1nc2sc(C(N)=O)c(N)c2c(-c2ccc(Br)cc2)c1C(=O)Nc1ccc(Cl)cc1,-5%,i,·,·,22µM*,?
CC(C)CNC(=S)N1CCN(c2nc(-c3ccc(Cl)cc3)cs2)CC1,-7%,?,-7%,4%,·,i

# Assay outcomes as filed in PubChem.
